Assay outcomes (PubChem BioAssay)
In the library only some 17% were active in any assay of this set; here they are far more common.
TDP1 cell CPT – growth inhibition of DT40 Tdp1-/-;hTDP1 cells with camptothecin (screen for TDP1 inhibitors); chicken DT40 Tdp1-/-;hTDP1 cells + 20 nM CPT, ATP luminescence, 48 h; Potency, µM (series often up to 46.2 µM), without a hit: at the highest dose activity change, negative = growth inhibition, usual class: inhibitors; AID 686979; 420,000 tested, 12% active; further: on the % scale 0 is the no-effect control and ±100 the full control effect; nearly all actives have a fitted effect of over 55% in size
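Chicken DT40 Tdp1-/- cells complemented with human TDP1, 400 cells/well, exposed to compounds plus 20 nM camptothecin for at least 48 h at 37 C; viability read as ATP content by CellTiter-Glo luminescence.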
ClpP mod – qHTS Assay for Activators of ClpP | ATP-dependent Clp protease proteolytic subunit (Bacillus subtilis (strain 168)), P80244 | purified B. subtilis ClpP, FRET peptide cleavage, 20 min | Potency, µM (titrated, usually from 57.5 µM), inactives show top-dose activity change, negative = active | 340,000 tested, 1.9% active | AID 651965, 2013; active means well fitted falling curve with a large enough effect; inconclusive means small, poorly fitted or top-dose-only effect; inactive means no such curve, though single readings can be large or run the other way; further: the source files actives as falling curves though it sought activators and does not explain the sign; nearly all actives have a fitted effect of over 65% in size
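FRET quenching reversal measured ClpP activation: 10 microg/mL B. subtilis ClpP at pH 8 with the FRET-FV decapeptide, read at 430 nm after 320 nm excitation. The 20-min minus 0-min signal was scaled between DMSO/no-enzyme wells and ADEP (5.8 microM final).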
TDP1 inh – blocks human tyrosyl-DNA phosphodiesterase 1; Q9NUW8; recombinant TDP1, AlphaScreen DNA substrate cleavage; Potency, µM (titrated, usually from 130 µM), for inactives: at the top dose activity change, negative = inhibition, actives largely listed as inhibitors; 350,000 tested, 0.28% active; further: on the % scale 0 is the no-effect control and ±100 the full control effect; nearly all actives have a fitted effect of over 40% in size
Target sequence (Q9NUW8 whole entry, looked up): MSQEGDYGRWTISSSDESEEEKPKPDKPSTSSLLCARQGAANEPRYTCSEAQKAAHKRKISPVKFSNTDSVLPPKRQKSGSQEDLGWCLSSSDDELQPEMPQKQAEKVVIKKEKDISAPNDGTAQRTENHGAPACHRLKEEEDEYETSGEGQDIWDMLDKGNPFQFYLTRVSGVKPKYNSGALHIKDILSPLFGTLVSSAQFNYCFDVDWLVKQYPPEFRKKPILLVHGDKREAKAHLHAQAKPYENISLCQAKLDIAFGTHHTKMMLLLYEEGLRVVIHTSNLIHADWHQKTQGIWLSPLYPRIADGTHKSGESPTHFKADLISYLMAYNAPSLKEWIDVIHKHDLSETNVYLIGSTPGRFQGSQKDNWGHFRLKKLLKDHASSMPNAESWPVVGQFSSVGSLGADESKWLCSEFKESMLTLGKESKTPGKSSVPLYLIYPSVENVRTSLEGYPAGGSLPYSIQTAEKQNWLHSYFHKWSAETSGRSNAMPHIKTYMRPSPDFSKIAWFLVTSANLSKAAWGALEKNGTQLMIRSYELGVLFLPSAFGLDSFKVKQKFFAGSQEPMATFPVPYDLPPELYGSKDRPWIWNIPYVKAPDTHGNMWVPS
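Compounds were preincubated with Tdp1 (1 nM final) for 15 min at room temperature before substrate (15 nM final) started a 5 min reaction; beads (10 ug/ml final) were then added for 10 min before AlphaScreen detection.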
TDP1 cell noCPT – qHTS for Inhibitors of human tyrosyl-DNA phosphodiesterase 1 (TDP1): qHTS in cells in absence of CPT | DT40 Tdp1-/- hTDP1 cells, no CPT, ATP luminescence, 48 h | AID 686978, 2013 | Potency, µM (doses to about 46.2 µM), without a hit: at the top dose activity change, negative = growth inhibition, hits mostly inhibitors | 420,000 tested, 15% active; further: on the % scale 0 is the no-effect control and ±100 the full control effect; nearly all actives have a fitted effect of over 55% in size
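Readout: luminescence from CellTiter-Glo after 30 min in the dark at RT. Cells: DT40 Tdp1-/- with stable hTDP1, 400/well. Exposure: compounds alone, ≥48 hr, 37 °C.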
An asterisk follows results filed as active; [ ] = remark or other dose. Unless noted, the call rests on the fitted dose curve; in most records, active means well fitted curve in the direction sought with a large enough effect; inconclusive means small, poorly fitted or top-dose-only effect, or another doubt; inactive means no such curve, though single readings can be large; an effect the other way counts as inactive or inconclusive. Potency means the concentration at half of the fitted maximal effect.

What do the screens show for `COc1cc(CN2CCC(C(=O)NC(c3ccccc3)c3ccsc3)CC2)cc(OC)c1` (configuration not stated)?
TDP1 cell CPT: 16µM*; ClpP mod: 1%; TDP1 cell noCPT: 21µM*

What do the screens show for `CC(=O)c1ccc(NC(=O)CSc2nc(C3CCCC3)nc3c2c(=O)n(C)c(=O)n3C)cc1`?
TDP1 cell CPT: 5.2µM*; ClpP mod: 2%; TDP1 inh: 5%; TDP1 cell noCPT: 5.2µM*

Results for CCOC(=O)C1=CC[C@@H](c2ccccc2)N(S(=O)(=O)c2ccc(C)cc2)[C@H]1C#N ?
TDP1 cell CPT: inconclusive; ClpP mod: 1%; TDP1 cell noCPT: inconclusive

How did CC1=C(CC(=O)c2ccc(Cl)cc2)C(=O)c2ccccc2C1=O do in these assays?
TDP1 cell CPT: 23µM*; ClpP mod: -1%; TDP1 inh: -6%; TDP1 cell noCPT: 16µM*

What do the screens show for `O=C(Nc1ccc(F)cc1F)c1ccc(-n2cnc3cccnc32)cc1`?
ClpP mod: -7%; TDP1 inh: 8%

What do the screens show for `Cc1[nH]c2ccccc2c1/C=C/c1c[nH]c2ccccc12`?
TDP1 cell CPT: inconclusive; ClpP mod: -5%; TDP1 cell noCPT: 11µM*

What do the screens show for `Cc1ccc(N2CC(NC(=O)c3ccc(S(=O)(=O)N4CCCC4)cc3)CC2=O)cc1C` (configuration not stated)?
TDP1 cell CPT: inconclusive; ClpP mod: 1%; TDP1 inh: 5%; TDP1 cell noCPT: 18µM*

How did C=CC1=C2C=C(C3CC3)N(CCCOC(C)C)C=C2C(=O)C(C)(OC(=O)c2ccco2)C1=O (configuration not stated) do in these assays?
TDP1 inh: 11%[12.3 µM]

Results for COc1ccc(CNC(=O)c2cccc(N3CCCS3(=O)=O)c2)cc1OC ?
TDP1 cell CPT: 10µM*; ClpP mod: -3%; TDP1 inh: 1%; TDP1 cell noCPT: 7.3µM*

How did COc1ccc(OC)c(NC(=O)CCCOc2cc(=O)n(C)c3ccccc23)c1 do in these assays?
TDP1 cell CPT: inconclusive; ClpP mod: -1%; TDP1 inh: 7%; TDP1 cell noCPT: inconclusive

How did NC(=O)c1cccc(-c2cnc3c(Nc4cccc(OC(F)(F)C(F)F)c4)nccn23)c1 do in these assays?
TDP1 cell CPT: inconclusive; ClpP mod: -21%; TDP1 cell noCPT: inconclusive

Results for CCOC(=O)c1cnc2ccc(C)cc2c1NCCN1CCOCC1 ?
TDP1 cell CPT: -18%; ClpP mod: -10%; TDP1 cell noCPT: -24%

Results for Cc1cc(C)n2nc(C(=O)OCC(=O)NCc3ccc(F)cc3)nc2n1 ?
TDP1 cell CPT: 19%; ClpP mod: -1%; TDP1 inh: -3%; TDP1 cell noCPT: 32%

What do the screens show for `NC(N)=Nc1ccc(/C=C2\C=Cc3ccccc32)cc1`?
TDP1 cell CPT: 11µM*; ClpP mod: -2%; TDP1 cell noCPT: 13µM*

Results for CCOc1ccc(CNC(=O)c2cc3cc(S(=O)(=O)N4CCCCC4)ccc3n2C)cc1 ?
TDP1 cell CPT: 18µM*; ClpP mod: inconclusive; TDP1 inh: 3%; TDP1 cell noCPT: 16µM*

Results for O=C(OCc1ccccc1)N1CCC2CC1c1cc(NCCc3ccccc3)ccc12 (configuration not stated) ?
TDP1 cell CPT: inconclusive; ClpP mod: -15%; TDP1 cell noCPT: inconclusive

What do the screens show for `CCOC(=O)CNC(=S)N(CCCN1CCN(C)CC1)Cc1cccs1`?
TDP1 cell CPT: -3%; ClpP mod: -3%; TDP1 cell noCPT: -20%

What do the screens show for `C[C@@H]1CN([C@@H](C)CO)S(=O)(=O)c2ccc(Br)cc2O[C@@H]1CN(C)C(=O)c1ccc(F)cc1`?
TDP1 cell CPT: 21µM*; ClpP mod: -1%; TDP1 cell noCPT: inconclusive

What do the screens show for `O=C(COc1ccc(S(=O)(=O)N2CCCC2)cc1)Nc1ccc(F)cc1`?
TDP1 cell CPT: inconclusive; TDP1 cell noCPT: -23%
